# In PubChem BioAssay AID430 (Sanford-Burnham Center for Chemical Genomics, 2006):
# The whole screen tested about 63,000 compounds, of which about 1,100 (1.7%) were called active. What follows is part of a selection rich in actives, with near analogues and random picks from the rest. Measured potencies and affinities stand elsewhere. Unmarked numbers belong to inactive results. Rule as the data show it: active = cytotoxicity above about 50%; inactive = the rest.
# Test: cytotoxicity in HPDE-C7 cells, cell-based, fluorescence, HTS (AID 430);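 also: cells exposed to compound for 48 hours before viability readout; 0% = vehicle and 100% = reference cytotoxic drug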
# Conditions: HPDE-C7 pancreatic duct cells viability, at 10 µM, active compounds read high
row,SMILES,cytotoxicity
1,O=C(CN1C(=O)c2ccccc2S1(=O)=O)N1CCN(Cc2ccc3c(c2)OCO3)CC1,-4.2%
2,c1coc(-c2nc3ccccc3nc2-c2ccco2)c1,-5.7%
3,Cc1nn(C)c(C)c1S(=O)(=O)NC1CCCc2ccccc21 (stereo not given),-10%
4,CC(=O)C1=C(O)C(=O)N(Cc2ccco2)C1c1ccc(F)cc1 (stereo not given),-1.4%
5,Cc1c(C(=O)Nc2ccccc2Cl)oc2ccc(S(=O)(=O)N3CCC4(CC3)OCCO4)cc12,22.3%
6,Cc1cccc(C(C)(C)C)c1OCCn1ccnc1,8.6%
7,COC(=O)C1=C(N)OC2=C(C(=O)CC(C)(C)C2)C1c1ccoc1 (stereo not given),-0.4%
8,O=C(Nc1ccc(Cl)cc1)NC1CCCC1Cc1ccco1 (stereo not given),55% (active)
9,COc1ccc(S(=O)(=O)C(C#N)c2nc3ccccc3nc2N2CCCCC2)cc1 (stereo not given),-10.2%
10,COC(=O)c1c(NC(=O)c2ccc(Br)o2)sc(C)c1C,11%
11,CC(=O)Oc1ccc(N2C(=O)C3C(C2=O)C2(C)C=CC3(C)O2)cc1 (stereo not given),-4%
12,CCCn1c(SCC(=O)Nc2c(CC)cccc2CC)nnc1C(C)C,-2.4%
13,CCOC(=O)c1ccccc1NC(=O)c1c(O)c2ccccc2n(CC)c1=O,-9.2%
14,CCN(CC)c1ccc(NC(=O)c2c(OC)cccc2OC)c(C)c1,0.4%
15,CC(C)N1CC=C2C(C#N)=C(N)C(C#N)(C#N)C(c3ccccc3)C2C1 (stereo not given),12.8%
16,CCOC(=O)C(Cc1c[nH]c2ccccc12)NC(=O)CNC(C)=O (stereo not given),2.5%
17,COc1ccc(-n2nnnc2S(=O)(=O)CC(=O)N2CCCCC2)cc1,76.4% (active)
18,COc1ccc(C(=O)NC2CCN(C(=O)NC3CCCCC3)CC2)cc1,-6.7%
19,COc1ccc(C)cc1NC(=O)c1nnn(Cc2cc(C)ccc2C)c1N,7.5%
20,O=C(Nc1ccccc1N1CCCC1)c1ccco1,3.9%
21,C=CCn1c(SCCC(=O)O)nc2c1c(=O)n(C)c(=O)n2C,-15.6%
22,Cc1ccc2c(c1)c1ncnc(N3CCN(c4ccccc4)CC3)c1n2C,-1.6%

row,SMILES,cytotoxicity
1,OC(Cn1cncn1)c1ccc(Cl)cc1Cl (stereo not given),1.1%
2,CCn1c(SCC(=O)N2CCN(c3ccccc3F)CC2)nnc1-c1ccoc1C,-0.9%
3,CCc1nc2c(n1O)CCc1nonc1-2,3.5%
4,CC1CCc2nc(NC(=O)c3ccco3)sc2C1 (stereo not given),-13.6%
5,Nc1nonc1C(=O)NCCNC(=O)c1ccccc1F,-4.8%
6,Cc1cc(N2C(=O)C(=O)/C(=C(/O)c3ccc(Cl)cc3)C2c2cccc(Br)c2)no1 (stereo not given),56.2% (active)
7,CCOc1cc(NC(=O)c2ccco2)c(OCC)cc1NC(=O)c1cc(OC)c(OC)c(OC)c1,14.4%
8,CCCCN(CC)S(=O)(=O)c1ccc(C(=O)Nc2nnc(CSC)o2)cc1,23.6%
9,Cc1nc(NC(=O)C2CC2)sc1C(=O)N1CCCCC1,11.8%
10,COC(=O)c1cc(-c2ccc3c(c2)OCO3)nc2ccccc12,-9.6%
11,O=C(Nc1nnc(-c2ccccc2Cl)o1)c1ccco1,6.6%
12,OCCSc1nc(-c2cccnc2)nc2ccccc12,5.1%
13,CC(=O)Nc1nonc1NC(C)=O,-3.4%
14,COC(=O)c1ccc(COC(=O)c2ccc(-n3cnnn3)cc2)o1,-1.9%
15,Cc1cccc(NC(=O)N2CCC(NC(=O)c3ccccc3C)CC2)c1,2.1%
16,Cc1cc(NCCOCCO)n2ncc(-c3ccc(Cl)cc3)c2n1,65.6% (active)
17,CCOC(=O)CN1C(=O)C(=O)c2cccc(C)c21,-46.9%
18,Cc1nc2c(o1)CCc1ccccc1C2N1CCN(C)CC1 (stereo not given),-16.4%
19,c1ccc(C2=Nn3c(nnc3-c3n[nH]c4c3CCC4)SC2)cc1,8.7%
20,C[C@]12CC[C@@H]3c4ccc(O)cc4CC[C@H]3[C@@H]1CC[C@@H]2OC(=O)CCC(=O)O,4.5%
21,O=C(O)c1ccc(N2CCCCC2)cc1,-6.8%
22,CC1(C)Cc2c(sc3ncn4nc(CCC(=O)O)c(=O)nc4c23)CO1,-23.3%

row,SMILES,cytotoxicity
1,Cc1nc(SCC(=O)Nc2c(C)n(C)n(-c3ccccc3)c2=O)n[nH]1,-18.3%
2,CCOC(=O)c1ccc(-n2[nH]c(-c3ccccc3)cc2=O)cc1,66.3% (active)
3,CN1CCN(c2ncnc3c2[nH]c2ccc(F)cc23)CC1,6.4%
4,COc1ccccc1C(=O)NCc1ccncc1,-7.2%
5,COc1ccccc1N1CCN(c2ccc(-c3ccccc3)nn2)CC1,61.1% (active)
6,CCS(=O)(=O)c1nnnn1-c1ccccc1S(C)(=O)=O,33.3%
7,Cc1ccccc1Cn1cc(NC(=O)c2cc3nc(-c4ccco4)cc(C(F)(F)F)n3n2)cn1,29.2%
8,O=c1oc2ccc3ccccc3c2cc1-c1nnc(-c2ccccc2)o1,13.4%
9,Cc1ccc(C2CC(=O)NC(SCc3ccccc3)=C2C#N)o1 (stereo not given),10.6%
10,Cc1ccc(S(=O)(=O)N2CCN(C(=O)CSc3nc4ccccc4o3)C2)cc1,-14.7%
11,NC(=O)c1cc2ccc(O)cc2oc1=Nc1ccccc1,5.3%
12,CCOC(=O)C1CCCN(C2CC(=O)N(c3ccc(C)c(C)c3)C2=O)C1 (stereo not given),-3.2%
13,Cc1ccccc1Cn1ccc(NC(=O)c2cnn3c(C(F)(F)F)cc(-c4ccco4)nc23)n1,37.2%
14,O=C(Nc1ccc(-c2nc3ncccc3o2)cc1)c1ccco1,1.1%
15,OC1(Cc2ccn[nH]2)CCCCC1,17.9%
16,COc1ccc(CNC(=O)c2cc(-c3ccccc3O)n[nH]2)cc1,-14.7%
17,CCN(CC)C(=O)CSc1nnc(-c2cnccn2)n1-c1ccccc1,-10.7%
18,CCOC(=O)c1ccc(Oc2nc(SC)nc(N(C)C)n2)cc1,-23.6%
19,Cc1c(-c2nc(N)nc(Nc3ccc(F)cc3)n2)oc2ccccc12,6.3%
20,CCOC(=O)CSC1=C(C#N)C(c2ccco2)C(C(=O)Nc2cccc(C(F)(F)F)c2)=C(C)N1 (stereo not given),12.4%
21,COc1cccc(N2CCN(CC(=O)c3c[nH]c4ccc(OC)cc34)CC2C)c1 (stereo not given),9.5%
